The full ranking holds about 18,000 sequences; the median of “log2 normalized intensity” is about 0.36, and the highest 2% start at about 7.3. Shown is part of a subset that was picked to be rich in the highest values.
molecular target: T1, HNF4alpha8 (COS-7 nuclear extract) (Homo sapiens, UniProt P41235-5 1-452); assay: protein-binding microarray; COS-7 nuclear extract on double-stranded Agilent 4x180k PBM; binding buffer, salt, pH and temperature not given in the material; high values mean tight binding; details: chain copies: 2; label: 3' end of strand 1 on the slide; dsDNA, one strand shown
T1 sequence: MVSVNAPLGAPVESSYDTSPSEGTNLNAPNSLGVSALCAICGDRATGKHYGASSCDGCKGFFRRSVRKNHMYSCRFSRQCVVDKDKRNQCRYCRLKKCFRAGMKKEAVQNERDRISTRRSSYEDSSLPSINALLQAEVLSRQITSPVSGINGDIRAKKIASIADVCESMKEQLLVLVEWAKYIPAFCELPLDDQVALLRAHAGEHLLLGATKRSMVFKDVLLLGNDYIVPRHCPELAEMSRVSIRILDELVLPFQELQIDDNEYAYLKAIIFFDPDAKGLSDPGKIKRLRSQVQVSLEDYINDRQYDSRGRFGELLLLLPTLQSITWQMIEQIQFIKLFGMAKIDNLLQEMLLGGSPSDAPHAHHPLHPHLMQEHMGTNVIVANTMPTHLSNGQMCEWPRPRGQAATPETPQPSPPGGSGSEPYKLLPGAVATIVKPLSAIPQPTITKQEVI
Method in brief: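 A human HNF4α isoform was expressed in COS-7 cells by transient CaPO4 transfection, and nuclear extracts were prepared. These were applied to a custom Agilent SurePrint G3 4x180k array carrying ~44,000 test sequences in quadruplicate as double-stranded ~60-nt oligonucleotides, and an Agilent G2565CA scanner imaged bound HNF4α at 2-µm resolution. The background-corrected, normalized gProcessedSignal from Agilent software was used as the binding signal.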

Sequence | binding signal
GGCTAGACTTTAACCCCCTTGTCTTCCTCAGCCTAGGGAGATTAGAGTATCGGTCGA | 4.16 log2 normalized intensity
CCCTCGACCTTTGCCCTCCATAAGGGGGAGGCCTAGGGAGATTAGAGTATCGGTCGA | 6.74 log2 normalized intensity
GAGGCCAGTTTGACCTTTGCATTCTTACCCGCCTAGGGAGATTAGAGTATCGGTCGA | 7.03 log2 normalized intensity
CTTTTGAGTTTCTACCATAGACCCTGTTGGGCCTAGGGAGATTAGAGTATCGGTCGA | 0.898 log2 normalized intensity
GATCCACGGAGAATGTAGACCTTTACCACCGCCTAGGGAGATTAGAGTATCGGTCGA | 2.35 log2 normalized intensity
GAAACATCCACATGTGGGTCCAAAGAACATGCCTAGGGAGATTAGAGTATCGGTCGA | 3.82 log2 normalized intensity
AGGTCAGGGAGTAGGTTTGATTTGTGAAAGGCCTAGGGAGATTAGAGTATCGGTCGA | 1.03 log2 normalized intensity
CCCTGACCAAGGGTCATGCTGGTCTCCTTGGCCTAGGGAGATTAGAGTATCGGTCGA | 2.46 log2 normalized intensity
TTTGATGGACATTGCTGGTGGTGGTAGATCGCCTAGGGAGATTAGAGTATCGGTCGA | 1.45 log2 normalized intensity
GAGCAAAGGGCATGGAGGATTTAGATAACAGCCTAGGGAGATTAGAGTATCGGTCGA | 0.728 log2 normalized intensity
CACCACTAGGAAACTGACCTTTGCTCATGAGCCTAGGGAGATTAGAGTATCGGTCGA | 7.58 log2 normalized intensity
ACCACTTTGAAATAGTGACCTCTGCTGGCCGCCTAGGGAGATTAGAGTATCGGTCGA | 3.43 log2 normalized intensity
CCTTTGAGGAGGCCTTTCCTGACCCCTCCTGCCTAGGGAGATTAGAGTATCGGTCGA | 4.78 log2 normalized intensity
CCACACAGCACGTAATAGTTCATGAAATGGGCCTAGGGAGATTAGAGTATCGGTCGA | 0.614 log2 normalized intensity
AAATGTAATCAGCAAGTTTTATATGAAAACGCCTAGGGAGATTAGAGTATCGGTCGA | 0.415 log2 normalized intensity
TGCCTTATCTGGTTCAAAGGTCATTTCTGCGCCTAGGGAGATTAGAGTATCGGTCGA | 7.61 log2 normalized intensity
CTATGACCTTTCACCTTTTAGCTTGGCATGGCCTAGGGAGATTAGAGTATCGGTCGA | 5.08 log2 normalized intensity
GCTTATCTGGGAGGGGGAGGTTTTGTGTCTGCCTAGGGAGATTAGAGTATCGGTCGA | 0.884 log2 normalized intensity
GCTAGTAAGGAGCTGAGTCATAGTGGACTTGCCTAGGGAGATTAGAGTATCGGTCGA | 4.03 log2 normalized intensity
GTCTGTTGACCTTTGGCCAAGGGCAGTGTTGCCTAGGGAGATTAGAGTATCGGTCGA | 7.73 log2 normalized intensity
TGGGGACCTTTGGGCTCTGACCCGAAGGGTGCCTAGGGAGATTAGAGTATCGGTCGA | 2.6 log2 normalized intensity
GCAAATGTGTCTTTTTTAGTCAGCATAGTTGCCTAGGGAGATTAGAGTATCGGTCGA | 1.34 log2 normalized intensity

Sequence | binding signal
CAATCAGCCTTAGGTATGCCCCATGGTAAGGCCTAGGGAGATTAGAGTATCGGTCGA | 1.49 log2 normalized intensity
ATGCTAAAGTCTACATTCTAGATGACCCCTGCCTAGGGAGATTAGAGTATCGGTCGA | 6.17 log2 normalized intensity
TCTAAGACATAACACAGGTGACCTTTGCTCGCCTAGGGAGATTAGAGTATCGGTCGA | 8.96 log2 normalized intensity
CTATTCTCTAAACTCTGGGCTCTATTTGGAGCCTAGGGAGATTAGAGTATCGGTCGA | 0.51 log2 normalized intensity
GTTAAGTGAGTGGACTTTGGTCCTGGTCAGGCCTAGGGAGATTAGAGTATCGGTCGA | 7.53 log2 normalized intensity
TGGAATCCAAAGTATTTTCTGTCTAGGTGCGCCTAGGGAGATTAGAGTATCGGTCGA | 0.637 log2 normalized intensity
CTGGCTTTCATTCCACTGACTTGCAACCTTGCCTAGGGAGATTAGAGTATCGGTCGA | 1.09 log2 normalized intensity
TGAACTTTGAACACCTCTTCTTTCTTCTCTGCCTAGGGAGATTAGAGTATCGGTCGA | 4.71 log2 normalized intensity
CAAAAATGATACCCCAGAGTACAGCACTTTGCCTAGGGAGATTAGAGTATCGGTCGA | 1.2 log2 normalized intensity
TTTGAAGGTTAAAGTCCATTTTTGAGGACCGCCTAGGGAGATTAGAGTATCGGTCGA | 6.47 log2 normalized intensity
TTTGTTGCCTCTTTTCTGCTTTTGGAATTTGCCTAGGGAGATTAGAGTATCGGTCGA | 3.37 log2 normalized intensity
GTGTTTAATGTTTTCATTCTGATTTGCACAGCCTAGGGAGATTAGAGTATCGGTCGA | 0.934 log2 normalized intensity
GTACTTAAAAATGCCTTTCATCTTTGAGAAGCCTAGGGAGATTAGAGTATCGGTCGA | 0.583 log2 normalized intensity
GACCTCATGTAGTCACATACCTATGCAAACGCCTAGGGAGATTAGAGTATCGGTCGA | 1.02 log2 normalized intensity
GATGTTCTACACTGCTTACCCTGCAGTGTGGCCTAGGGAGATTAGAGTATCGGTCGA | -0.757 log2 normalized intensity
TTTTCCTTGGCTGTGCTGCCCTTTGCCCTTGCCTAGGGAGATTAGAGTATCGGTCGA | 8.52 log2 normalized intensity
TACTGAAAATGACCTTTGTTCCCTGCACTTGCCTAGGGAGATTAGAGTATCGGTCGA | 7.89 log2 normalized intensity
GCTGGGTCAAAGTGTATGCATATTTTAAGTGCCTAGGGAGATTAGAGTATCGGTCGA | 2.27 log2 normalized intensity
GTTGGACTTTGGACCTTTGTGTGTGTGTGTGCCTAGGGAGATTAGAGTATCGGTCGA | 8.31 log2 normalized intensity
GGGGAGGGCAGGGTCAGAACCTGCCCATGAGCCTAGGGAGATTAGAGTATCGGTCGA | 0.0112 log2 normalized intensity
AGGAGATGTGGTGGACTTTAACGACCTTTGGCCTAGGGAGATTAGAGTATCGGTCGA | 5.28 log2 normalized intensity
ACCCATGTTTGCCCTTGATAAGAGCTGCTCGCCTAGGGAGATTAGAGTATCGGTCGA | 0.685 log2 normalized intensity

Sequence | binding signal
CACTTCTGAAAAAAATATTGAACAAAGATTGCCTAGGGAGATTAGAGTATCGGTCGA | 0.276 log2 normalized intensity
GCCACCCTCTGGCCACCAGTTATTCATGTCGCCTAGGGAGATTAGAGTATCGGTCGA | 0.887 log2 normalized intensity
CTATCTGCCTGCAGGAGAGAGCAAAGTCCAGCCTAGGGAGATTAGAGTATCGGTCGA | 8.21 log2 normalized intensity
GGCCAGGTGGGCTGCTCCCAGTGCCCTTTGGCCTAGGGAGATTAGAGTATCGGTCGA | 4.47 log2 normalized intensity
AAACTTATCTTGTGACCTTTGACTCATTATGCCTAGGGAGATTAGAGTATCGGTCGA | 7.16 log2 normalized intensity
ATAAGGTAACAGGCCAAAGGGCAAGAACAAGCCTAGGGAGATTAGAGTATCGGTCGA | 3.1 log2 normalized intensity
AAATGTACTGGATATAGCCAGATGTCCTTTGCCTAGGGAGATTAGAGTATCGGTCGA | 2.37 log2 normalized intensity
AATATCTCAGCACATGGCAGTGTACACTAGGCCTAGGGAGATTAGAGTATCGGTCGA | 0.805 log2 normalized intensity
TGGGTTCAAAGGTCAGAAAAAGCTGACGCCGCCTAGGGAGATTAGAGTATCGGTCGA | 7.25 log2 normalized intensity
CCTTTGAGATAGCTATGATTATCCTTATCTGCCTAGGGAGATTAGAGTATCGGTCGA | -0.293 log2 normalized intensity
CCATGGTAAGAACTACAGTTGACCTTTGAAGCCTAGGGAGATTAGAGTATCGGTCGA | 8.15 log2 normalized intensity
GCTTTTGGAAGGACTTCGAATGGTATGCTAGCCTAGGGAGATTAGAGTATCGGTCGA | -0.468 log2 normalized intensity
ATGTGGTCCTAAGACTAACCTTTGACCATCGCCTAGGGAGATTAGAGTATCGGTCGA | 8.15 log2 normalized intensity
CAACTCCAAAGTCCAAAGTCCAGTCTTATCGCCTAGGGAGATTAGAGTATCGGTCGA | 8.47 log2 normalized intensity
CTGCAGATTGACTCAGGCATTCTGACCTTTGCCTAGGGAGATTAGAGTATCGGTCGA | 7.32 log2 normalized intensity
AAAGACTTGCTCATTGATGAGTGACCTTTGGCCTAGGGAGATTAGAGTATCGGTCGA | 7 log2 normalized intensity
ACCCAGGTGTGTTGCAACTTTGACTATAGCGCCTAGGGAGATTAGAGTATCGGTCGA | 0.342 log2 normalized intensity
TTTTCAATCTTATTTTTACTATGTGGCATTGCCTAGGGAGATTAGAGTATCGGTCGA | 1.35 log2 normalized intensity
CTTTGTAGCACTTTGGACCTCCACTTTGGAGCCTAGGGAGATTAGAGTATCGGTCGA | 3.36 log2 normalized intensity
GGATTTTTTCTTGGACTTTGGTCATCCTTTGCCTAGGGAGATTAGAGTATCGGTCGA | 7.39 log2 normalized intensity
CACATACACCTGCGTGTACTAAGGTCTTAAGCCTAGGGAGATTAGAGTATCGGTCGA | 1.24 log2 normalized intensity
TGCGTGTTATCTATGGAACATGGACTTTGAGCCTAGGGAGATTAGAGTATCGGTCGA | 9.28 log2 normalized intensity

Sequence | binding signal
ATCCCCTCCTGGACTTTGGTCTCATGGGCCGCCTAGGGAGATTAGAGTATCGGTCGA | 7.4 log2 normalized intensity
GGTGACCCCTCAGTTTTTCTCTTTTGACCTGCCTAGGGAGATTAGAGTATCGGTCGA | 4.77 log2 normalized intensity
GCAAAGGTCAGCTCATTCCCTAGGGCTCGGGCCTAGGGAGATTAGAGTATCGGTCGA | -0.991 log2 normalized intensity
GTCAAACAAAAGAAAATGTGCCCTTTGGACGCCTAGGGAGATTAGAGTATCGGTCGA | 7.26 log2 normalized intensity
AGTTCAATTTCCAACAAATGAAACTAAAGGGCCTAGGGAGATTAGAGTATCGGTCGA | -0.972 log2 normalized intensity
CGCCGGGCGCCGCTCTGAGTGACCTTTCACGCCTAGGGAGATTAGAGTATCGGTCGA | 5.71 log2 normalized intensity
TTCCTCCAGCCTGTCGGAATTTGCCCTGTGGCCTAGGGAGATTAGAGTATCGGTCGA | 5.15 log2 normalized intensity
ATGTGACCTTTTGGACCACAGAGTGACCTGGCCTAGGGAGATTAGAGTATCGGTCGA | 5.66 log2 normalized intensity
TGCCCTATGTCCTCCAGCTCTTGGGGAACAGCCTAGGGAGATTAGAGTATCGGTCGA | 0.218 log2 normalized intensity
ATAGTTCAGCCATCAGGTAACATATTGTCCGCCTAGGGAGATTAGAGTATCGGTCGA | 1.18 log2 normalized intensity
GAGAGAGAGAGAGGTGGGCAAAGGTCTCAAGCCTAGGGAGATTAGAGTATCGGTCGA | 3.68 log2 normalized intensity
ATTGCCGACCTCATGAGTAGAGAGCAATCAGCCTAGGGAGATTAGAGTATCGGTCGA | -0.943 log2 normalized intensity
CATCTGAACTCTTCATGGACTCCTCTTATCGCCTAGGGAGATTAGAGTATCGGTCGA | 2.06 log2 normalized intensity
CATCGGACTTTGATCTGCCACATACCTTTAGCCTAGGGAGATTAGAGTATCGGTCGA | 5.04 log2 normalized intensity
ATAGACTGTCCCTCAGTGTGGGACTTTGGTGCCTAGGGAGATTAGAGTATCGGTCGA | 3.52 log2 normalized intensity
GACACTTCCAGCCAAACCAGGTCATGCATTGCCTAGGGAGATTAGAGTATCGGTCGA | 0.387 log2 normalized intensity
GTTCAATGCTTCAGTGAGCCTTGACCTTCAGCCTAGGGAGATTAGAGTATCGGTCGA | 4.83 log2 normalized intensity
CTTGGACTTTAACCTTTAGATTACTAGGAAGCCTAGGGAGATTAGAGTATCGGTCGA | 6.61 log2 normalized intensity
CAAGTTGGTTTACATTCTTAGAAGATAAAGGCCTAGGGAGATTAGAGTATCGGTCGA | 0.323 log2 normalized intensity
